# Measurements from PubChem BioAssay (Tox21).
# Several values for one entry are separate records, joined by “and”; a condition that tells them apart may be missing. Equal values may be shown once. Records with an inconclusive call do not appear. Activity calls are given as the source filed them. Unless noted, calls come from the whole dose curve; as a rule, active = well fitted curve in the direction sought with a large enough effect in the repeat runs; inconclusive = weak or mixed curves; inactive = no such curve, though single readings can be large; an effect the other way counts as inactive or inconclusive.
# Key:
# [1] = qHTS assay to identify aromatase inhibitors - cell viability counter screen (AID 743084);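 note: cells stimulated with testosterone during compound exposure; nearly all actives have a fitted effect of over 55% in size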; note: potency is the fitted concentration of half-maximal effect
# [2] = molecular target: Aryl hydrocarbon receptor (Homo sapiens) (UniProt P35869); assay: qHTS assay to identify small molecule that activate the aryl hydrocarbon receptor (AhR) signaling pathway (AID 743085); note: nearly all actives have a fitted effect of over 15% in size; note: potency is the fitted concentration of half-maximal effect;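 for activation: HG2L7.5c1 human HepG2 liver cells with stably integrated DRE-driven firefly reporter; series mostly up to about 70 µM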
# Sequence of Aryl hydrocarbon receptor (Homo sapiens) (P35869 whole entry, looked up): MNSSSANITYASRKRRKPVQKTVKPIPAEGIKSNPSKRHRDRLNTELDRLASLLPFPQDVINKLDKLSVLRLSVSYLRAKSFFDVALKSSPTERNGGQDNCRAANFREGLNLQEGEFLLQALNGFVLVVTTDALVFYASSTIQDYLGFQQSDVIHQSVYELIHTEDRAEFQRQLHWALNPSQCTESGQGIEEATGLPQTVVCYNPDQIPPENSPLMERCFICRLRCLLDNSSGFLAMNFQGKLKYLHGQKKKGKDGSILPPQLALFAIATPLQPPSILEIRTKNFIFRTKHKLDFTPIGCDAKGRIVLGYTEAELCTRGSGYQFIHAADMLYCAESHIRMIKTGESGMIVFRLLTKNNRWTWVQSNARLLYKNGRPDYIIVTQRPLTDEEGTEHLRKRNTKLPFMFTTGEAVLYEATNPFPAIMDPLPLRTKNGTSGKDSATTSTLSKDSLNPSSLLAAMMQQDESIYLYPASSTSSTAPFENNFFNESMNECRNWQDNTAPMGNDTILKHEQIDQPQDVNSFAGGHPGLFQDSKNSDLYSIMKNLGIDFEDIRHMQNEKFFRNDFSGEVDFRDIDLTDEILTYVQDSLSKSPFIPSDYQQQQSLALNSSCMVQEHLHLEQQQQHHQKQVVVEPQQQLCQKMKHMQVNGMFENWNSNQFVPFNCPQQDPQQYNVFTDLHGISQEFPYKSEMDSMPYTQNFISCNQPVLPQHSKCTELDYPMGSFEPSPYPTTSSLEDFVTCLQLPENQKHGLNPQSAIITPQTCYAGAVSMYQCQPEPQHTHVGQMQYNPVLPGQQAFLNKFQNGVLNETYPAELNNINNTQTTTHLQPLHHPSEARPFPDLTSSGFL
# How it was run: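 Luminescence (ONE-Glo) from a dioxin-responsive-element luciferase reporter in HG2L7.5c1 HepG2 cells after 24 hr compound exposure at 37C; viability measured by CellTiter-Fluor fluorescence beforehand.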
# [3] = qHTS assay to identify small molecule that activate the aryl hydrocarbon receptor (AhR) signaling pathway - cell viability counter screen (AID 743086); note: nearly all actives have a fitted effect of over 45% in size; note: potency is the fitted concentration of half-maximal effect
# How it was run: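 Cytotoxicity counter screen: CellTiter-Fluor signal (30 min, 37 C) in 4000 HepG2 cells/well carrying the DRE-luciferase reporter, following 24 h compound exposure at 37 C.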
# [4] = qHTS assay to identify small molecule antagonists of the peroxisome proliferator-activated receptor gamma (PPARg) signaling pathway - cell viability counter screen (AID 743194); note: nearly all actives have a fitted effect of over 55% in size; note: potency is the fitted concentration of half-maximal effect
# How it was run: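 Viability was measured as CellTiter-Glo luminescence in GeneBLAzer PPARg UAS-bla HEK293H cells. These cells had been exposed 17 h at 37 C to compounds together with rosiglitazone at 50 nM final, with the beta-lactamase readout taken in the same wells.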
# [5] = qHTS assay for small molecule agonists of the antioxidant response element (ARE) signaling pathway - cell viability counter screen (AID 743203; calls by dose curve; note: nearly all actives have a fitted effect of over 55% in size; note: potency is the fitted concentration of half-maximal effect)
# How it was run: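 CellSensor ARE-bla HepG2 cells, 2,000 per well, rested 5 hrs at 37C/5% CO2, then exposed to compound in DMSO for 16 hrs; viability read as CellTiter-Glo luminescence after 30 min at room temperature, in the reporter wells.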
# [6] = qHTS assay for small molecule activators of the heat shock response signaling pathway - cell viability counter screen (AID 743209); note: nearly all actives have a fitted effect of over 50% in size; note: potency is the fitted concentration of half-maximal effect
# How it was run: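 CellSensor HSE-bla HeLa cells, plated overnight at 37 C/5% CO2, were exposed to compounds in DMSO for 5 h at 37 C. Viability was then read in the same wells by CellTiter-Glo luminescence after 30 min at room temperature.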
# [7] = qHTS assay to identify small molecule antagonists of the peroxisome proliferator-activated receptor delta (PPARd) signaling pathway - cell viability counter screen (AID 743213); note: nearly all actives have a fitted effect of over 50% in size; note: potency is the fitted concentration of half-maximal effect
# How it was run: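 PPARd-bla HEK293H cells were treated with compounds plus agonist L165041 (300 nM final) for 17 h at 37 C. Viability was then read in the same wells by CellTiter-Glo luminescence after 30 min at room temperature.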
# [8] = qHTS assay to identify small molecule agonists of the farnesoid-X-receptor (FXR) signaling pathway - cell viability counter screen (AID 743218); note: nearly all actives have a fitted effect of over 45% in size; note: potency is the fitted concentration of half-maximal effect
# How it was run: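 FXR-UAS-bla HEK 293T cells, plated 5 h at 37 C, were exposed to compounds for 16 h at 37 C. CellTiter-Glo was then added to the same wells as the bla readout; luminescence read after 30 min at room temperature.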
# [9] = qHTS assay to identify small molecule antagonists of the farnesoid-X-receptor (FXR) signaling pathway - cell viability counter screen (AID 743221; active = well fitted cell-killing curve with a large enough effect in the repeat runs, not every such curve was filed as active; note: nearly all actives have a fitted effect of over 50% in size; note: potency is the fitted concentration of half-maximal effect)
# How it was run: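 Cytotoxicity counter screen run in the FXR-bla reporter wells: HEK 293T cells exposed to compound with 50 uM (final) chenodeoxycholic acid for 16 h, 37 C, then viability measured by CellTiter-Glo luminescence after 30 min, room temperature.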
# [10] = molecular target: Vitamin D3 receptor (Homo sapiens) (UniProt P11473); assay: qHTS assay to identify small molecule antagonists of the vitamin D receptor (VDR) signaling pathway (AID 743223; active = well fitted inhibition curve with a large enough effect in the signal ratio in the repeat runs, not every such curve was filed as active; the % refers to the signal ratio; note: potency is the fitted concentration of half-maximal effect)
# Sequence of Vitamin D3 receptor (Homo sapiens) (P11473 whole entry, looked up): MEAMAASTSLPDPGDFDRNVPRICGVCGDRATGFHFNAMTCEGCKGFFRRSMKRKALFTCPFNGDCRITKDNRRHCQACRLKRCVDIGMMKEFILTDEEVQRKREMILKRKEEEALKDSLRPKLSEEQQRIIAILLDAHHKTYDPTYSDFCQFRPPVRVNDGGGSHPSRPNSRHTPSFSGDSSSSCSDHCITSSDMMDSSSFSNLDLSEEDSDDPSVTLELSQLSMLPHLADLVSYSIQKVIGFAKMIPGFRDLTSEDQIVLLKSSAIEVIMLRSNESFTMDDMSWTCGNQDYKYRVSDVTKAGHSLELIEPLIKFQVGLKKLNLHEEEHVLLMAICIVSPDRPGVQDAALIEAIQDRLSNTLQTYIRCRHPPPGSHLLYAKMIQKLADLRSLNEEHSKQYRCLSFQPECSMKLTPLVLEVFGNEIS
# How it was run: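 Antagonist mode: compound added to VDR-bla cells alongside agonist 1alpha,25-dihydroxyvitamin D3 (3 nM final), incubation 16 h at 37C. Read-out is LiveBLAzer FRET fluorescence, 2 h at room temperature.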
# [11] = qHTS assay to identify small molecule agonists of the peroxisome proliferator-activated receptor delta (PPARd) signaling pathway - cell viability counter screen (AID 743211); note: nearly all actives have a fitted effect of over 55% in size; note: potency is the fitted concentration of half-maximal effect
# How it was run: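 Viability was measured as CellTiter-Glo luminescence (30 min, room temperature) in the same wells as the beta-lactamase readout. GeneBLAzer PPARd UAS-bla HEK293H cells received compound after 5 h plating and were incubated 17 h at 37 C.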
# [12] = molecular target: Peroxisome proliferator-activated receptor delta (Homo sapiens) (UniProt Q03181); assay: qHTS assay to identify small molecule antagonists of the peroxisome proliferator-activated receptor delta (PPARd) signaling pathway (AID 743215; active = well fitted inhibition curve with a large enough effect in the signal ratio in the repeat runs, not every such curve was filed as active; the % refers to the signal ratio;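 note: cells stimulated with agonist L165041 at 300 nM final during compound exposure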; note: potency is the fitted concentration of half-maximal effect)
# Sequence of Peroxisome proliferator-activated receptor delta (Homo sapiens) (Q03181 whole entry, looked up): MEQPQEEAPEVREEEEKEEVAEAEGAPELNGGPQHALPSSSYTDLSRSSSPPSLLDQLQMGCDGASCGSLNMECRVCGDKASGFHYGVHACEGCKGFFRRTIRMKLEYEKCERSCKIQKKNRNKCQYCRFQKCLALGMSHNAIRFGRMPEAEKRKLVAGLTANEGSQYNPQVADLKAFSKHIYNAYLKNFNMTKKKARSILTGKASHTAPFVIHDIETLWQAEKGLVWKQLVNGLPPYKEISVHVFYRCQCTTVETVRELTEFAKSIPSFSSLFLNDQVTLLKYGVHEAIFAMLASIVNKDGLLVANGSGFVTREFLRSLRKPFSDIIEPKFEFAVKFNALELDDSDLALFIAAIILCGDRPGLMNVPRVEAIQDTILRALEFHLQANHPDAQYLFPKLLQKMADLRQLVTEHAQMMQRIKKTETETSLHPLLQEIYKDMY
# How it was run: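 PPARd UAS-bla HEK293H cells were pre-incubated 5 h at 37 C, then given test compounds in DMSO plus agonist L165041 (300 nM final). After 17 h at 37 C, beta-lactamase FRET substrate was added; fluorescence read after 2 h at room temperature.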
# [13] = qHTS assay for small molecule agonists of the antioxidant response element (ARE) signaling pathway (AID 743202; active = well fitted activation curve with a large enough effect in the signal ratio in the repeat runs, not every such curve was filed as active; the % refers to the signal ratio; note: potency is the fitted concentration of half-maximal effect)
# How it was run: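 An ARE-responsive beta-lactamase gene stably integrated in HepG2 cells serves as reporter. After 5 h plating and 16 h compound incubation at 37 C, fluorescence of the B/G FRET substrate was measured.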
# [14] = molecular target: Vitamin D3 receptor (Homo sapiens) (UniProt P11473); assay: qHTS assay to identify small molecule agonists of the vitamin D receptor (VDR) signaling pathway (AID 743222; calls by dose curve)
# How it was run: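 VDR-bla cells were plated 4 h at 37C/5% CO2, then exposed to compounds in DMSO for 16 h. After LiveBLAzer B/G FRET substrate addition and 2 h at room temperature, beta-lactamase reporter fluorescence was read.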
# [15] = qHTS assay for small molecule activators of the heat shock response signaling pathway (AID 743210; active = well fitted activation curve with a large enough effect in the signal ratio in the repeat runs, with a control signal flat, not every such curve was filed as active; the % refers to the signal ratio;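 note: HeLa cells with beta-lactamase reporter driven by heat shock elements; series mostly up to about 63 µM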)
# How it was run: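 In HSE-bla HeLa cells, 5 h compound incubation (37 C) precedes addition of LiveBLAzer B/G substrate; after 2.5 h at room temperature, fluorescence intensity indicates reporter induction.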
# [16] = molecular target: Bile acid receptor (Homo sapiens) (UniProt Q96RI1); assay: qHTS assay to identify small molecule antagonists of the farnesoid-X-receptor (FXR) signaling pathway (AID 743217; active = well fitted inhibition curve with a large enough effect in the signal ratio in the repeat runs, not every such curve was filed as active; the % refers to the signal ratio; note: potency is the fitted concentration of half-maximal effect)
# Sequence of Bile acid receptor (Homo sapiens) (Q96RI1 whole entry, looked up): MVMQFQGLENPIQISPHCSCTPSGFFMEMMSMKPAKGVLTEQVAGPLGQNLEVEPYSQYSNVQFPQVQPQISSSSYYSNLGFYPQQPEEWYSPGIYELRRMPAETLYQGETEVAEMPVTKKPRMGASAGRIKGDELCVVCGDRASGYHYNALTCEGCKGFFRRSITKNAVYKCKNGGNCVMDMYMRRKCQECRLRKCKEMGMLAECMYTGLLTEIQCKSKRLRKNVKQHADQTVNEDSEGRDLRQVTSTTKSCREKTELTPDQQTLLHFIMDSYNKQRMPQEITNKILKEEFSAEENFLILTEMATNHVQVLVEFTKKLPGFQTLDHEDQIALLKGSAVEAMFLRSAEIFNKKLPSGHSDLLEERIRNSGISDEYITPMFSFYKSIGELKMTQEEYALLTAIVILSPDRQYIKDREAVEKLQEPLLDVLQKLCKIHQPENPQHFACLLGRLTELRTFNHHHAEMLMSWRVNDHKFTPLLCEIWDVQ
# How it was run: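 FXR-UAS-bla HEK 293T cells pre-incubated 5 h at 37 °C, then exposed to compounds with chenodeoxycholic acid (50 uM final) for 16 h at 37 °C. Beta-lactamase reporter read by LiveBLAzer B/G FRET substrate fluorescence after 2 h at room temperature.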
# [17] = molecular target: Bile acid receptor (Homo sapiens) (UniProt Q96RI1); assay: qHTS assay to identify small molecule agonists of the farnesoid-X-receptor (FXR) signaling pathway (AID 743220; active = well fitted activation curve with a large enough effect in the signal ratio in the repeat runs, not every such curve was filed as active; the % refers to the signal ratio)
# How it was run: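 Beta-lactamase reporter under UAS control in GeneBLAzer FXR HEK 293T cells (5000/well) measured with LiveBLAzer FRET substrate after 2 h at room temperature. Compound exposure lasted 16 h at 37C.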
# [18] = molecular target: Peroxisome proliferator-activated receptor delta (Homo sapiens) (UniProt Q03181); assay: qHTS assay to identify small molecule agonists of the peroxisome proliferator-activated receptor delta (PPARd) signaling pathway (AID 743212; calls by dose curve)
# How it was run: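 HEK293H UAS-bla reporter cells, human PPARd system; compounds delivered in DMSO after 5 h plating, then at 37 C. Beta-lactamase FRET read, 2 h RT substrate step.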
SMILES,Potency [1],Potency [2],Potency [3],Potency [4],Potency [5],Potency [6],Potency [7],Potency [8],Potency [9],Potency [10],Potency [11],Potency [12],Potency [13],Potency [14],Potency [15],Potency [16],Potency [17],Potency [18]
CCCCCCCCCCCCc1ccc(O)cc1,61.1 µM (active),inactive,inactive,19.5 µM (active),54.5 µM (active),24.5 µM (active),24.5 µM (active),34.7 µM (active),43.6 µM (active),13.8 µM (active),,,,,,,,
O=C(Nc1cccc(Cl)c1)OCC#CCCl,24.3 µM (active),inactive,27.3 µM (active),24.5 µM (active),54.5 µM (active),19.5 µM (active),,,,,38.9 µM (active),11 µM (active),,,,,,
CC(C)=CCOc1ccc(/C=C/C(=O)c2ccc(OCC=C(C)C)cc2OCC(=O)O)cc1,inactive,inactive,inactive,29.8 µM (active),,inactive,inactive,,21.1 µM (active),,,,3.35 µM (active),inactive,,,,
Cc1ccc(-n2nc(C(C)(C)C)cc2NC(=O)Nc2ccc(OCCN3CCOCC3)c3ccccc23)cc1,inactive,15 µM (active),inactive,inactive,inactive,,,,,,,,inactive,,inactive,16.8 µM (active),inactive,
OC1(c2ccc(Cl)c(C(F)(F)F)c2)CCN(CCCC(c2ccc(F)cc2)c2ccc(F)cc2)CC1,7.5 µM (active),inactive,21.1 µM (active),8.41 µM (active),5.96 µM (active),7.5 µM (active),11.9 µM (active),9.44 µM (active),26.6 µM (active),,4.73 µM (active),26.6 µM (active),,,,,,
Oc1cccc(-c2c3nc(c(-c4cccc(O)c4)c4ccc([nH]4)c(-c4cccc(O)c4)c4nc(c(-c5cccc(O)c5)c5ccc2[nH]5)CC4)C=C3)c1,29.8 µM (active) and 21.1 µM (active),inactive,26.6 µM (active) and 29.8 µM (active),29.8 µM (active),inactive,inactive,,21.1 µM (active),,,,,,,,,,
Cc1cc(CCN2CCN(c3nsc4ccccc34)CC2)cc2c1NC(=O)CC2(C)C,24.3 µM (active),inactive,27.3 µM (active),19.5 µM (active),21.7 µM (active),,19.5 µM (active),21.9 µM (active),38.9 µM (active),,21.9 µM (active),19.5 µM (active),,,,,,
CCCCCCCCCCCC[N+](C)(C)CCCCCCCCCCCC,21.7 µM (active),inactive,48.6 µM (active),27.5 µM (active),24.3 µM (active),43.6 µM (active),13.8 µM (active),27.5 µM (active),,,17.4 µM (active),,,,,49 µM (active),,
CC(C)c1ccc2c(c1)CC[C@H]1[C@](C)(CN)CCC[C@]21C,24.3 µM (active),inactive,54.5 µM (active),11 µM (active),6.86 µM (active),19.5 µM (active),21.9 µM (active),12.3 µM (active),54.9 µM (active),49 µM (active),11 µM (active),,,,,,,
C=CC(=O)OCCn1c(=O)n(CCOC(=O)C=C)c(=O)n(CCOC(=O)C=C)c1=O,13.7 µM (active),inactive,38.6 µM (active),13.8 µM (active),54.5 µM (active),13.8 µM (active),19.5 µM (active),24.5 µM (active),34.7 µM (active),,19.5 µM (active),13.8 µM (active),,,,,,
NC(=O)CC[C@@H]1NC(=O)[C@H](Cc2ccccc2)NC(=O)[C@H](Cc2ccc(O)cc2)NC(=O)CCSSC[C@@H](C(=O)N2CCC[C@H]2C(=O)N[C@@H](CCCN=C(N)N)C(=O)NCC(N)=O)NC(=O)[C@H](CC(N)=O)NC1=O,inactive,inactive,inactive,inactive,inactive,inactive,inactive,inactive,inactive,,,,,inactive,,,,
C=CC(=O)OCC(CO)(COCC(COC(=O)C=C)(COC(=O)C=C)COC(=O)C=C)COC(=O)C=C,1.7 µM (active),inactive,6.04 µM (active),3.05 µM (active),8.53 µM (active),2.72 µM (active),5.43 µM (active),4.31 µM (active),9.65 µM (active),2.72 µM (active),3.05 µM (active),4.31 µM (active),,inactive,,,,
CCCCc1oc2ccc(NS(C)(=O)=O)cc2c1C(=O)c1ccc(OCCCN(CCCC)CCCC)cc1,29.8 µM (active),inactive,26.6 µM (active),29.8 µM (active),26.6 µM (active),29.8 µM (active),23.7 µM (active),26.6 µM (active),,,16.8 µM (active),,,,,,,
O=C(O)c1cc(O)c2c(c1)C(=O)c1cccc(O)c1C2=O,inactive,inactive,inactive,inactive,,inactive,,inactive,inactive,,inactive,inactive,25.1 µM (active),,inactive,,,inactive
